High-throughput results from PubChem BioAssay.
TMEM16A inh – blocks the mouse calcium-activated chloride channel TMEM16A. Q8BHY3. HEK293 TMEM16A/YFP iodide influx fluorescence, ionomycin. normalized B-score (activity score, 25-100; higher = stronger inhibition) at 10 µM. 310,000 tested, 1.2% active. AID 588511;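 active = ratio plate-corrected score three or more library SD toward inhibition, starting fluorescence score within five deviations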;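 note: score derived from kinetic fluorescence span divided by baseline fluorescence per well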
CHT block – inhibitors of human choline transporter CHT; CHT-expressing cells, membrane potential dye, choline response; stronger effect = lower value; AID 488975; B-score at 10 µM; 310,000 tested, 0.86% active;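 active = B-score over 3 SD under the library average, and starting fluorescence ratio not unusually high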;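 note: choline stimulus applied at its EC90 after an EC20 pre-addition; B-score computed on integrated fluorescence ratio after choline addition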
Target sequence (Q9GZV3 whole entry, looked up): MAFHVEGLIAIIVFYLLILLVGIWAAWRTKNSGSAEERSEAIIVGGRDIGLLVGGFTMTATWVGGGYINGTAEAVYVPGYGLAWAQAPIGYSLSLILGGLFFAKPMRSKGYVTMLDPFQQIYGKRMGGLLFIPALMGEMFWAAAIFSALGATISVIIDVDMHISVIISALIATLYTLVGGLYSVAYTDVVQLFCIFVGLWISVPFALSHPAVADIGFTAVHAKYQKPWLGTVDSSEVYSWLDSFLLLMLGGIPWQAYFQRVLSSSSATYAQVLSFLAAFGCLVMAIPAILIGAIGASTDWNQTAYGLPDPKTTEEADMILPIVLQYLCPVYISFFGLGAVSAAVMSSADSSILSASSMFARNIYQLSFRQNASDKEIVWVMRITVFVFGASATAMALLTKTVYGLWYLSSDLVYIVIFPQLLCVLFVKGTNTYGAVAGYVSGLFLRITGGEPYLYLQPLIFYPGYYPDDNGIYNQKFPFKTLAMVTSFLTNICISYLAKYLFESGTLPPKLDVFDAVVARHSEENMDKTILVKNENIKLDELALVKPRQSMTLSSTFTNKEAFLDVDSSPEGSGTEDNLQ
TMEM16A act – mouse TMEM16A channel activation, primary screen; Q8BHY3; HEK293 TMEM16A/YFP-H148Q/I152L, iodide quench fluorescence; stronger effect = lower value; B-score at 10 µM; 340,000 tested, 0.3% active;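 active = fluorescence-ratio B-score plate-corrected deviation score at least 3 library SD below zero, with starting fluorescence score within 5 deviations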;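 note: channel opened by trigger with iodide after compound preincubation; score built on the fluorescence ratio of max minus min over baseline; more negative score means more quench and so TMEM16A activation or potentiation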
CHT allo act – allosteric activators of human choline transporter CHT | Q9GZV3 | CHT-expressing cells, membrane potential dye, choline EC20; stronger effect = higher value; LV-AA mutant CHT in HEK293 cells | B-score at 10 µM | 310,000 tested, 0.49% active;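 active = initial fluorescence not abnormally high and integrated response B-score, plate-corrected, over 3 SD above library mean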
CHT block conf – human CHT inhibition, confirmatory screen. shares compounds with CHT block. CHT-expressing cells, choline membrane potential dye; LV-to-AA substituted CHT, HEK293 cells. CHT activity remaining % of control (stronger effect = lower value), % at 10 µM. 2,400 tested, 70% active;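 active = choline transporter activity left, mean of duplicates at 10 µM, below buffer-only control mean minus 3 SD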;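 note: depolarization triggered by choline at its EC90 following an EC20 pre-addition; 0% = hemicholinium-3 full block and 100% = buffer-only control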
HEK293 MPD ctr – activity in parental HEK293 cells lacking CHT; shares compounds with CHT block; 2,400 tested, 4% active; membrane potential dye, choline response; active = decrease or increase beyond buffer ±3SD; membrane potential ratio readout (active if shifted either direction beyond buffer ±3SD; no single direction) at 10 µM;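 note: parental cells lack the transporter so any hit is non-specific; ratio is peak minus trough fluorescence over baseline after EC90 choline challenge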
An asterisk follows results filed as active; i = inactive; / = not tested or not shown. Sampled rows, rich in hits. Any-hit rate of the full collection: about 2.4%.

SMILES | TMEM16A inh | CHT block | TMEM16A act | CHT allo act | CHT block conf | HEK293 MPD ctr
Cc1nn2c(NCCOCCO)c3c(nc2c1-c1ccccc1)CCCC3 | i | -5.2* | i | i | 31%* | i
Cc1ccc2[nH]c3c(c2c1)CN(C(=O)CN1CCN(Cc2ccc4c(c2)OCO4)CC1)CC3 | i | -5.6* | i | i | 38%* | i
COc1ccc(C(=O)Nc2cccc(OC)c2)cc1 | i | i | i | i | / | /
OCC1OC(n2cnc3c(NC4CCCCC4)ncnc32)C(O)C1O (stereo not given) | i | -5.5* | i | i | 41%* | i
COc1ccc(/C=N/Nc2nc(C(=O)O)cs2)cc1 | i | i | i | i | / | /
COc1ccc(C(=O)c2cc3ccc(O)cc3oc2=O)cc1 | i | i | i | i | / | /
N=C1C(c2ccccc2)=C(O)CN1c1cccc(O)c1 | i | -6.6* | i | i | i | i
O=C(Nc1nnc(-c2ccc(F)cc2)o1)c1cc(Cl)sc1Cl | i | -6.8* | i | i | 63%* | i
O=C(Nc1ccnc(-c2ccncc2)n1)c1ccc(F)cc1 | i | i | i | i | / | /
O=C(On1c(-c2ccccc2)nc2ccccc2c1=O)c1ccco1 | 100* | -9.7* | i | i | 57%* | i
O=C(NCCc1ccccc1)C1CCN(S(=O)(=O)c2ccc(-n3cnnn3)cc2)CC1 | i | i | i | i | / | /
COc1ccc(CN2CCN(C(C)C)C(CCO)C2)cc1Cn1cccn1 (stereo not given) | i | -12* | i | i | 6.3%* | i
Cc1ccccc1NC(=O)c1ccc(C)c(S(=O)(=O)N2CCN(C)CC2)c1 | i | -5.7* | i | i | 59%* | i
O=[N+]([O-])c1cccc(NC(=S)NCCc2ccccc2)c1 | 100* | i | i | i | / | /
Cc1occc1C(=O)NNS(=O)(=O)c1ccc([N+](=O)[O-])cc1 | i | -5.1* | i | i | 46%* | i
Cc1ccnc(NS(=O)(=O)c2ccc(NC(=O)c3ccc(Cl)cc3[N+](=O)[O-])cc2)n1 | i | -5.5* | i | i | 51%* | i
CCN(CC)CCCn1c2c(c(SCC(=O)Nc3cccc(C)c3C)nc1=O)CCC2 | i | i | i | i | / | /
COc1ccc(OC)c(S(=O)(=O)Nc2ccc(C(C)=O)cc2)c1 | i | i | i | i | / | /
O=[N+]([O-])c1ccc(CSc2nnc3ccccn23)cc1 | i | -13* | i | i | 8.8%* | i
O=C(O)C1=C[C@H](C2CC2)C[C@H](OCc2ccc(CO)cc2)O1 | i | i | i | i | / | /
CC(C)Cn1c(N)c(C(=O)COC(=O)c2ccccc2Cl)c(=O)n(C)c1=O | i | -10* | i | i | i | i
COc1ccc(S(=O)(=O)Cc2ccc(C(=O)N3CCN(c4cccc(C)c4)C(C)C3)o2)cc1 (stereo not given) | i | -5.4* | i | i | i | i
COc1ccc(OC)c(/C=N/NC(=O)Cn2ccnc2C)c1 | i | i | i | i | / | /
COc1ccc(NC(=O)C2CCN(Cc3cnn(-c4ccccc4)c3-n3cccc3)CC2)cc1OC | i | i | i | i | / | /
c1ccc2c(-c3cc(C4CCNCC4)[nH]n3)cccc2c1 | i | i | i | i | / | /
SMILES | TMEM16A inh | CHT block | TMEM16A act | CHT allo act | CHT block conf | HEK293 MPD ctr
Cc1csc(=N)n1CC(=O)N1CCc2ccccc21 | i | -9.6* | i | i | 21%* | i
CCCc1cc(C(=O)Cc2ccc(F)cc2)c(O)cc1O | 100* | -6.5* | i | i | 62%* | i
COc1cccc(C(=O)C(C#N)=C(SC)SC)c1 | i | -5.8* | i | i | 36%* | i
COc1ccc(COC(=O)CCc2cc(OC)c(OC)c(OC)c2)cc1F | / | / | i | / | / | /
COc1cc(NC(=O)c2csc(-c3ccncc3)n2)cc(C(=O)Nc2cccc(C(F)(F)F)c2)c1 | i | -8.6* | i | i | 26%* | i
COc1cc(OC)c(NC(=O)CCc2nc(-c3ccc(C)cc3)no2)cc1Cl | i | i | i | i | / | /
CC(=O)c1cccc(N=Nc2c(-c3ccccc3)[nH]n(-c3ccccc3)c2=O)c1 | i | i | i | i | / | /
CCOc1cc(N2CCOCC2)c(OCC)cc1NC(=O)Cc1ccccc1 | i | -8.6* | i | i | 57%* | i
COc1cc2c3c(c1OC)C1(C=CC(=NO)C=C1)CC3N(C(C)=O)CC2 (stereo not given) | i | i | i | i | / | /
Cc1ccc(C(=O)N/C(=C\C=C\c2ccccc2)C(=O)NCc2ccco2)cc1 | i | -6.6* | i | i | 54%* | i
CC(/C=C1\NC(=S)NC1=O)=C\c1ccccc1 | i | -5.5* | i | i | 68%* | i
NC(=O)c1ccc(NS(=O)(=O)c2ccc(Br)s2)cc1 | / | / | -21* | / | / | /
CC(C)CCNC(=O)CN1N=C(c2ccc(Cl)cc2)CCC1=O | i | i | i | i | / | /
O=C(C[n+]1cccc2ccccc21)c1ccc(Cl)cc1 | i | -8* | i | i | 37%* | i
COc1cccc(NC(=O)CCNS(=O)(=O)c2ccc3c(c2)CC(C)N3C(=O)C2CC2)c1 (stereo not given) | i | -5.2* | i | i | i | i
COC(=O)CSc1nc2sc3c(c2c(=O)n1-c1ccccc1)CCN(C)C3 | i | i | i | i | / | /
CC(C)OP(=O)(OC(C)C)/C(C=O)=N\Nc1ccc([N+](=O)[O-])cc1 | i | -8.4* | i | i | i | i
CN(C(=O)C1CCCCN1S(=O)(=O)c1ccccc1)c1ccccc1 (stereo not given) | / | / | i | / | / | /
C=C(C)COc1ccc2c(C)c(C)c(=O)oc2c1OCC(=C)C | i | i | i | i | / | /
COc1cccc(CN(C)CC(=O)Nc2cccc(C(F)(F)F)c2)c1OC | i | i | i | i | / | /
CCc1cc2c(=O)n(-c3ccccc3)c(SCC(N)=O)nc2s1 | i | i | i | i | / | /
Cc1cc(C)cc(NC(=S)N(Cc2ccc(Br)cc2)Cc2ccc(C(=O)O)cc2)c1 | 25* | i | i | i | / | /
